Assay outcomes (PubChem)
Hits are enriched below; roughly 10% of the tested compounds scored in any of these assays.
PLK1 PBD block: blocks phosphopeptide binding to human PLK1 polo-box domain; P53350; Plk1 PBD binding of FITC phosphopeptide, fluorescence polarization; Potency, µM, hits mostly inhibitors; 2.8% of 360,000 active; AID 720504; also: series mostly up to about 57 µM; nearly all actives have a fitted effect of over 65% in size
Mm-Cpn inhibitor: inhibitors of Methanococcus maripaludis chaperonin TRiC (MmCpn) | purified Mm-Cpn ATPase, ADP Transcreener TR-FRET | Potency, µM (titrated, usually from 76.9 µM), usual class: inhibitors | 0.031% of 330,000 active | AID 504842; also: nearly all actives have a fitted effect of over 80% in size
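ATPase turnover read by TR-FRET ADP competition (Eu cryptate antibody/ADP-d2, 665/590 nm): 10uM ATP final, 25nM Mm-CPN final, 30 min 37degC after 10-min compound preincubation, pH 7.4 Tris/KCl/MgCl2/DTT buffer.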
VDR inhibitor: blocks the human vitamin D receptor. P11473. VDR-SRC2-3 peptide fluorescence polarization, 2 h. Potency, µM, usual class: inhibitors. 0.93% of 400,000 active
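VDR–SRC2-3 interaction, FP format. Cmpds 23 nl via pintool, brief spin, 2 h ambient incubation.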
G9a inh: G9a (human) methyltransferase inhibition; Q96KQ7; G9a H3K9 monomethylation, AlphaScreen, 2 h; Potency, µM (doses to about 102 µM), most hits filed as inhibitors; 8.8% of 350,000 active; also: nearly all actives have a fitted effect of over 75% in size
Target sequence (Q96KQ7 913-1193 limits assumed): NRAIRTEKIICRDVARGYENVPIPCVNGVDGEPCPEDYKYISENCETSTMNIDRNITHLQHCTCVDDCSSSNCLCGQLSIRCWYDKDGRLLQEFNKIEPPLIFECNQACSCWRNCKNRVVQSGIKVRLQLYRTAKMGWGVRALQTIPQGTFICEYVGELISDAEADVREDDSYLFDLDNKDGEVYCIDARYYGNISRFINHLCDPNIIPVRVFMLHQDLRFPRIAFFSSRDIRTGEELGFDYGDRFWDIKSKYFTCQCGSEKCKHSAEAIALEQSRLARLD
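Step 1: enzyme (final 20 nM) with compound, 15 min RT. Step 2: substrate peptide 500 nM and SAM 20 uM, 2 h RT. Step 3: anti-H3K9me1 antibody and AlphaScreen beads, 10 min, then plate read.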
CCT modulator: changes cytosolic chaperonin activity; purified chaperonin ATPase assay, HTRF ADP detection, 30 min; activity change, % (concentration not given with the values), hits read low; 0.3% of 360,000 active; AID 651819; in the data active = activity change below about -30%
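TRiC (40 or 20 nM final, by batch activity) in 30 mM Tris pH 7.4, 100 mM KCl, 5 mM MgCl2, 1 mM DTT was treated with compound at 76 uM single dose, then 10 uM ATP, 30 min at 37 °C. ADP was read by HTRF Transcreener.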
Sfp inh: inhibitors of Bacillus subtilis Sfp phosphopantetheinyl transferase | Q9F4F7 | Potency, µM, actives largely listed as inhibitors | Biochemical Sfp PPTase activity, qHTS | 3.5% of 310,000 active;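 also: the enzyme is Sfp with the accession as filed and its product quenches rhodamine fluorescence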
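Fluorescence-quenching assay: 15 nM Sfp-PPTase preincubated 15 min at room temperature with compound, then 5 uM rhodamine-CoA and 12.5 uM BHQ-2-labelled YbbR peptide added. Fluorescence (ex 525/em 598 nm) read at start and after 30 min; difference gives rate.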
Numbers stand for hits; . = inactive; ? = inconclusive; / = not tested or not shown; [ ] = remark or other dose. Unless noted, calls follow the shape of the dose curve; as a rule, active = well fitted curve in the direction sought with a large enough effect; inconclusive = small, poorly fitted or top-dose-only effect, or another doubt; inactive = no such curve, though single readings can be large; an effect the other way counts as inactive or inconclusive.

SMILES | PLK1 PBD block | Mm-Cpn inhibitor | VDR inhibitor | G9a inh | CCT modulator | Sfp inh
CCOc1ccc2nc(N3CCCC(C(=O)Nc4ccc(OC)c(Cl)c4)C3)sc2c1 (stereo not drawn) | / | / | . | . | / | /
COc1cccc(NS(=O)(=O)c2cc(-c3cnc(C4CC4)o3)ccc2C)c1 | / | / | . | ? | / | /
Fc1ccc(-n2cc(-c3ccccc3)c3c(N4CCOCC4)ncnc32)cc1 | . | . | . | . | . | .
COC(=O)c1sc2nc3c(cc2c1N)COC(C)(C)C3 | . | . | . | 50µM | . | ?
O=C1/C(=C/c2c[nH]c3ccccc23)CCC/C1=C\c1c[nH]c2ccccc12 | . | . | . | ? | . | 50µM
CN(C)CCNc1cnn(-c2ccccc2)c(=O)c1Cl | . | . | . | . | . | .
CCOC(=O)CSc1nc2cc(OC)ccc2cc1C#N | . | . | . | .[12.7 µM] | . | .
COCC(=O)N1CCC2(CCCN(c3ccc(-c4ccccc4)cc3)C2)CC1 | / | / | 50µM | .[12.7 µM] | / | .
CCOc1cc(CNC(=O)CN2CCSc3ccccc32)cc(OCC)c1OCC | / | / | . | . | / | /
COc1ccc(C)cc1NC(=O)CSc1nnc(COc2ccccc2)n1Cc1ccco1 | . | . | . | .[2.33 µM] | . | 79.4µM
Oc1ccc(Cl)cc1-c1cc(-c2ccco2)[nH]n1 | 5.3µM | . | . | ? | . | 50µM
O=C(CCc1ccc(Oc2cc([N+](=O)[O-])cc([N+](=O)[O-])c2)cc1)N1CCCCCC1 | . | . | ? | ? | . | 17.8µM
COc1ccc(CCNC(=O)CNCC(c2ccccc2)N(C)C)cc1OC (stereo not drawn) | . | . | . | 8.9µM | . | ?
COc1ccc(Cc2nc3ccc(C(=O)N(C)Cc4cc(C)[nH]n4)cc3o2)cc1OC | . | . | . | . | -70 | .
Cn1nnc2c(NCCc3ccccc3)ncnc21 | / | / | . | . | / | /
O=C(NC(Nc1nc2ccc([N+](=O)[O-])cc2s1)(C(F)(F)F)C(F)(F)F)c1cccnc1 | . | . | . | ? | . | .
O=C(O)c1cc(-c2cccs2)nn1-c1cccc(Cl)c1 | . | . | . | . | . | 89µM
FC(F)(F)c1ccc(C2[C@H]3CN(Cc4cccnc4)[C@H](c4ccccc4)C34CC2(c2cccnc2)C4)cc1 (stereo partly drawn) | . | . | ? | . | . | 35µM
COC(=O)CCCN1C(=O)NC(c2ccc(-c3ccccc3)cc2)C(C(=O)OCc2ccccc2)=C1C (stereo not drawn) | . | . | . | / | . | /
O=C(O)c1ccc(COc2ccccc2/C=C2\NC(=O)N(Cc3ccc(F)cc3)C2=O)cc1 | 67µM | . | . | ? | . | .
O=C(c1ccc(C(F)(F)F)cc1)N1CCC(=O)N(C(COCc2ccc(Cl)cc2)Cc2ccccc2)CC1 (stereo not drawn) | . | . | . | . | . | .
Cc1ccc(-c2nc3[nH]c(=O)cc(NC(=O)c4cccs4)n3n2)cc1 | . | . | . | . | . | .
Cc1cc(-c2ccc(N=Nc3c(S(=O)(=O)O)cc4cc(S(=O)(=O)O)cc(N)c4c3O)c(C)c2)ccc1N=Nc1c(S(=O)(=O)O)cc2cc(S(=O)(=O)O)cc(N)c2c1O | / | 32µM | ? | ? | / | 11µM
Cn1c(NCCCO)nc2c1c(=O)n(Cc1cccc(F)c1)c(=O)n2C | / | / | . | . | / | /
Cc1ccc(C(=O)NC(=S)/C=C2\N(C)c3ccccc3C2(C)C)cc1 | ? | . | . | 14µM | . | ?
SMILES | PLK1 PBD block | Mm-Cpn inhibitor | VDR inhibitor | G9a inh | CCT modulator | Sfp inh
COc1ccc(CN2CCN(Cc3c[nH]c4ccccc34)CC2)cc1 | . | . | . | ? | . | 50µM
Cc1nn(C)c2c1c(-c1ccccc1)cc(=O)n2C(C)C(=O)NCCc1ccc(Cl)cc1 (stereo not drawn) | / | / | . | . | / | /
O=[N+]([O-])c1ccc(NNC(=S)Nc2ccc(F)cc2)cc1 | 12µM | . | ? | ? | . | 2.5µM
CCOc1ccc(N(C)S(=O)(=O)c2ccc3c(c2)CCCN3C(C)=O)cc1 | / | / | . | . | / | /
CC1(C)SC(=S)N(NC(=O)Nc2ccccc2)C1N(O)C(=O)Nc1cccc2ccccc12 (stereo not drawn) | . | . | . | 11.2µM | . | .
N#Cc1nc(Cc2cccc3ccccc23)oc1NCc1ccc(F)cc1 | . | . | . | 25µM | . | .
Oc1ccc(O)c(Cc2nc3ccccc3s2)c1 | . | . | . | 10µM | . | 50µM
O=C(NCC(c1cccnc1)N1CCc2ccccc2C1)C(=O)Nc1ccc(F)cc1F (stereo not drawn) | / | / | . | ? | / | /
